# Screens as filed in PubChem.
# IL-1B inflam inh: qHTS for Inhibitors of Inflammasome Signaling: IL-1-beta AlphaLISA Primary Screen | THP-1 LPS/ATP IL-1B secretion, AlphaLISA, 16 h; hits give low values | activity change, % at 57.5 µM | 4.7% of 360,000 active | AID 743279, 2014; in the data active = activity change below about -50%; inconclusive = mostly about -30% to -49%
#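 THP-1 cells pretreated 1 hr with compounds (up to 57.5 uM final), then stimulated with LPS (250 ng/mL final) plus ATP (1.25 mM final); secreted IL-1B measured by AlphaLISA after 16 hr, decreased signal indicating inhibition.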
# TDP1 cell noCPT: qHTS for Inhibitors of human tyrosyl-DNA phosphodiesterase 1 (TDP1): qHTS in cells in absence of CPT. AID 686978, 2013. 15% of 420,000 active. Potency, µM (top dose mostly 46.2 µM), for inactives: top-dose activity change, negative = growth inhibition, usual class: inhibitors. DT40 Tdp1-/- hTDP1 cells, no CPT, ATP luminescence, 48 h; also: potency is read from the fitted curve at half-maximal effect; nearly all actives have a fitted effect of over 55% in size
#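 Camptothecin absent (DMSO only). Human TDP1-complemented DT40 knockout cells, 400 cells/well, 37 °C for minimum 48 hr; ATP measured via CellTiter-Glo, 30 min dark incubation, luminescence.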
# TDP1 inh: qHTS Assay for Inhibitors of Tyrosyl-DNA Phosphodiesterase (TDP1) | Tyrosyl-DNA phosphodiesterase 1 (Homo sapiens), Q9NUW8 | recombinant TDP1, AlphaScreen DNA substrate cleavage | Potency, µM (series often up to 130 µM), for the others: top-dose activity change, negative = inhibition, hits mostly inhibitors | 0.28% of 350,000 active; also: potency is read from the fitted curve at half-maximal effect; nearly all actives have a fitted effect of over 40% in size
# Target sequence (Q9NUW8 whole entry, looked up): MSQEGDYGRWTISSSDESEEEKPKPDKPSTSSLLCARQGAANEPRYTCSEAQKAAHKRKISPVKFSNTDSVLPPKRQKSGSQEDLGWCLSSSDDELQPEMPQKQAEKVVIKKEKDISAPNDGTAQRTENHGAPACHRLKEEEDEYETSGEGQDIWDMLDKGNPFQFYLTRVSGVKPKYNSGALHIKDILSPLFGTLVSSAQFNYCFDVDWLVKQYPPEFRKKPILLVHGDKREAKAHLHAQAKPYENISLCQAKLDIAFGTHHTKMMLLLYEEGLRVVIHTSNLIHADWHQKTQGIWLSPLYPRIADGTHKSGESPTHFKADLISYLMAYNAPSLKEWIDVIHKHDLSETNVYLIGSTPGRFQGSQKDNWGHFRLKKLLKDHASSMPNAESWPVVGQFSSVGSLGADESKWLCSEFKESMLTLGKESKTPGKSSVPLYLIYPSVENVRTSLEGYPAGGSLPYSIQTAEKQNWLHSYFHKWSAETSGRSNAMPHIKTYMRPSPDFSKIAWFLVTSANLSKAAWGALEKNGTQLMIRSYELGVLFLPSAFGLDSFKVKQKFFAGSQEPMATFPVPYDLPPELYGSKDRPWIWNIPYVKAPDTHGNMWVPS
#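 AlphaScreen read-out: signal falls as enzyme removes the 3' tyrosine-FITC from a 5'-biotinylated DNA oligo (15 nM, 5 min, RT). Enzyme was E. coli-made recombinant Tdp1 at 1 nM, exposed to compound for 15 min beforehand; beads 10 ug/ml, 10 min.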
# DT40 TDP1 CPT: qHTS for Inhibitors of human tyrosyl-DNA phosphodiesterase 1 (TDP1): qHTS in cells in presence of CPT; chicken DT40 Tdp1-/-;hTDP1 cells + 20 nM CPT, ATP luminescence, 48 h; Potency, µM (doses to about 46.2 µM), inactives show top-dose activity change, negative = growth inhibition, usual class: inhibitors; 12% of 420,000 active; AID 686979, 2013; also: potency is read from the fitted curve at half-maximal effect; nearly all actives have a fitted effect of over 55% in size
#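 Cell growth measured by CellTiter-Glo luminescence after a minimum 48 h, 37 C compound exposure with 20 nM CPT in Tdp1-knockout DT40 cells stably expressing hTDP1, seeded 400/well; qHTS titration format.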
# ELG1 DNA repair: qHTS screen for small molecules that inhibit ELG1-dependent DNA repair in human embryonic kidney (HEK293T) cells expressing luciferase-tagged ELG1; HEK293T ELG1-luciferase reporter, luminescence, 16 h; DNA damage induced by 5-fluorouridine; Potency, µM (highest dose often 46.1 µM), for inactives: top-dose activity change, negative = inhibition, most hits filed as inhibitors; 2.3% of 330,000 active; also: potency is read from the fitted curve at half-maximal effect; nearly all actives have a fitted effect of over 55% in size
#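 In this reporter screen, reduction of luminescence relative to DMSO vehicle indicated activity. Compounds and 5-fluorouridine were added together to 2,000 cells per well, incubated for 16 hr at 37 °C, then developed with ONE-Glo.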
# Giardia killer: Small Molecules that selectively kill Giardia lamblia: qHTS; AID 540267, 2011; 0.15% of 340,000 active; activity change, % at 7.66 µM, hits read low; Giardia lamblia trophozoite viability; in the data active = activity change below about -80%; inconclusive = between about -30% and that limit;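 also: parasites exposed to compound for two days anaerobically before the ATP read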
#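 Luminescent ATP signal served as the viability read-out, measured 15-30 min after adding ATP detection reagent to trophozoites that had been incubated with compounds for 48 hrs at 37 deg C anaerobically at 100 cells/well.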
# An asterisk follows results filed as active; ? = inconclusive; nt = no result given; [ ] = remark or other dose. An excerpt weighted towards active compounds, which were near 19% of everything screened. Unless noted, calls follow the shape of the dose curve; as a rule, active = well fitted curve in the direction sought with a large enough effect; inconclusive = small, poorly fitted or top-dose-only effect, or another doubt; inactive = no such curve, though single readings can be large; an effect the other way counts as inactive or inconclusive. % is scaled to controls: 0 for no effect and ±100 for the full control effect.
SMILES,IL-1B inflam inh,TDP1 cell noCPT,TDP1 inh,DT40 TDP1 CPT,ELG1 DNA repair,Giardia killer
CC(=O)Nc1ccc(NC(=S)NC(=O)/C=C/c2ccco2)cc1,31.5,?,nt,?,-10.8%,13.0
COc1ccccc1NC(=O)Nc1ccc(C(N)=O)cc1,-22.3,?,2.7%,-25.8%,?,-6.3
COC(=O)[C@@]12C[C@@H](CC(=O)NCc3ccc(OC)c(OC)c3)C(=O)N(Cc3ccco3)C1=CCC(C)(C)C2,-14.8,?,nt,?,nt,nt
O=C(N/N=C1\CCSc2ccc(F)cc21)c1cccnc1,-22.9,-19.2%,6.3%,-10.1%,13.6%,-16.4
O=C(/C=C/c1ccccc1)NC(NC(=S)Nc1ccc(Cl)cc1)C(Cl)(Cl)Cl (configuration not stated),?,5.17µM*,2.0%,16.4µM*,-16.0%,25.5
O=C(Nc1nc2ccccc2n1CCN1CCOCC1)c1ccc(COc2ccccc2Br)o1,-95.0*,?,8.2%,?,20.6µM*,3.2
CC[C@]12c3[nH]c4ccccc4c3CCN1C(=O)C(CC(=O)NCCc1ccccn1)C[C@@H]2C(=O)N1CCN(C(=O)c2ccco2)CC1 (some centres not stated),34.3,0.7%,0.9%,-16.6%,1.3%,?
N[C@H](C(=O)O)c1ccc(O)cc1,nt,-8.7%,nt,-0.1%,nt,nt
CCc1ccc(/C=C/C(=O)C2C(=O)c3ccccc3C2=O)cc1,?,?,7.8%,?,?,-81.7*
CCC(C)NC(=O)C(Cc1ccccc1)n1cccc1 (configuration not stated),-15.9,-1.5%,4.3%,-16.8%,12.2%,37.0
CCCCCCn1c(=O)c(-c2ccccc2)c(O)c2ccccc21,10.1,-21.7%,3.9%,13.2%,0.4%,4.5
Cc1ccccc1-c1nc(NC2CCNCC2)c2ccccc2n1,nt,11.6µM*,3.0%[56.1 µM],13µM*,nt,nt
Nc1ccc(C=O)cc1,nt,-10.0%,nt,-20.3%,nt,nt
CCN(CC)C(=O)c1oc2ccc(S(=O)(=O)N3CC(C)CC(C)C3)cc2c1C (configuration not stated),-7.1,9.2µM*,2.2%,4.11µM*,?,10.9
CC(C)=CCC/C(C)=C/Cc1c(O)ccc(C(=O)/C=C/c2ccc(O)cc2)c1O,-80.0*,20.6µM*,5.3%,?,-1.1%,-14.6
COc1cccc(C(=O)OCC(=O)c2c(N)n(C)c(=O)n(C)c2=O)c1,-25.5,4.0%,-2.3%[56.1 µM],5.1%,44.9%,14.7
C/C(CC(=O)Nc1ccc(Cl)c(C(F)(F)F)c1)=N\NC(=O)c1cnccn1,-71.7*,-26.5%,2.3%,?,8.7%,2.5
CCOc1cc(Cl)c(S(=O)(=O)NCCCn2ccnc2)cc1Cl,1.6,16.4µM*,5.3%,20.6µM*,?,2.0
COCCCNC(=O)Cc1c(C)c2c(cc(C)c3c(C)c(C)oc32)oc1=O,29.7,13µM*,nt,?,14.6%,11.5
CCCCCCNC(=O)N[C@@H](C(=O)NCCC[C@H]1CN2C(=NC[C@@H]2Cc2ccccc2)N1CCc1cccc(OC)c1)C(C)C,-90.7*,4.61µM*,4.7%,4.11µM*,?,-8.2
COc1ccc(N2CC(NC(=O)c3ccc(S(=O)(=O)N4CCCCC4)cc3)CC2=O)cc1OC (configuration not stated),nt,-8.3%,7.8%,-21.9%,nt,nt
O=C(C[n+]1ccc2ccccc2c1)c1ccc(NC(=O)c2ccccc2)cc1,?,7.31µM*,5.1%,5.8µM*,?,0.4
COc1ccccc1NS(=O)(=O)c1cc(NC(=S)Nc2cc(C)cc(C)c2)ccc1Cl,?,5.17µM*,4.6%,11.6µM*,?,-14.7
Cc1cccc(N(C)S(=O)(=O)c2ccc(-c3cnc(C4CC4)o3)cc2)c1,112.1,0.0366µM*,-2.1%,0.0291µM*,-21.9%,9.9
CCOC(=O)COc1c(-c2ccc(OC)cc2)oc2ccccc2c1=O,10.9,?,4.4%,?,?,-4.9
SMILES,IL-1B inflam inh,TDP1 cell noCPT,TDP1 inh,DT40 TDP1 CPT,ELG1 DNA repair,Giardia killer
CC(C)NC(=O)CCNC(=O)c1ccc(F)cc1,14.8,0.4%,-2.0%,-11.2%,?,-10.9
COc1ccc2nc(NC(=O)C3CCCN(S(=O)(=O)c4c(C)noc4C)C3)sc2c1 (configuration not stated),-11.2,?,5.4%,?,?,4.0
Cc1csc(NC(=O)C(C)Oc2ccc(Br)cc2)n1 (configuration not stated),-13.7,?,nt,-19.9%,-12.9%,8.2
O=C(Nc1ccc(F)c(Cl)c1)C1CCN(S(=O)(=O)c2ccc3c(c2)CCCN3C(=O)C2CCC2)CC1,nt,11.6µM*,-2.2%,9.2µM*,nt,nt
CSc1nnc(NC(=O)c2ccc(S(=O)(=O)N(C)C)cc2)s1,-5.8,0.6%,-2.5%,1.9%,?,?
Cc1cccc(NC(=O)CSc2nc3ccccc3nc2N2CCCC2)c1C,1.0,?,nt,-14.3%,?,2.6
Cc1nc(SCc2ccc(OCCC(C)C)cc2)n[nH]1,22.6,?,-1.8%,14.6µM*,?,4.1
